Reference: PubChem BioAssay (EPA / NIEHS)
Inconclusive results are not listed. Active and inactive are the calls of the source. How the source made its calls, unless noted: active means hit-call score of the fitted dose curve at least 0.9, where 1 is the maximum; inactive means score below 0.9.

Assays:
[1] = ATG_NFI_CIS: Attagene CIS-FACTORIAL HepG2 Assay for human Nuclear Factor I (NFI) (AID 2282989); details: HepG2 cis-regulatory reporter, NFI response element transcription; actives raise or lower the signal
In short: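 HepG2 cells transiently transfected with cis-element-driven multiplexed reporter transcription units, dosed for 24 h. Reporter mRNA quantified by RT-PCR, fluorescent labelling, HpaI digestion and capillary electrophoresis; bidirectional fit versus DMSO baseline.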

[2] = target: Myc proto-oncogene protein (Homo sapiens) (UniProt P01106); experiment: ATG_Myc_CIS: Attagene CIS-FACTORIAL HepG2 Assay for human Myelocytomatosis (Myc) Proto-Oncogene Transcription Factor (AID 2282990); details: HepG2, Attagene cis-reporter transcription factor activity; actives raise or lower the signal
In short: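 Multiplexed cis-reporter transcription in HepG2 cells after 24 h chemical treatment. Reporter mRNA measured by RT-PCR and capillary electrophoresis fluorescence; activity fitted bidirectionally against DMSO control.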

[3] = ATG_NF_kB_CIS: Attagene CIS-FACTORIAL HepG2 Assay for human Nuclear Factor Kappa B (NF-kB) (AID 2282991); details: HepG2 Attagene cis-factorial NF-kB reporter mRNA; actives raise or lower the signal
In short: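 After 24 h compound incubation, transfected HepG2 cells yield total RNA; reporter cDNA is PCR-amplified, end-labelled with 6-FAM, HpaI-digested and analysed on a genetic analyser. Endogenous factor activity, DMSO-referenced bidirectional fit.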

[4] = ATG_NRF2_ARE_CIS: Attagene CIS-FACTORIAL HepG2 Assay for human Nuclear Factor Erythroid 2 Related Factor 2 (NFR2) response to Antioxidant Response Elements (ARE) (AID 2282992); details: HepG2 Attagene ARE/NRF2 reporter, transcription factor activity; actives raise or lower the signal
In short: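 Endogenous transcription factor activity read out as reporter transcript levels (RT-PCR plus capillary electrophoresis, fluorescence) in transiently transfected HepG2 cells. Measured at 24 h after dosing; gain or loss of signal fitted versus DMSO.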

[5] = ATG_Oct_MLP_CIS: Attagene CIS-FACTORIAL HepG2 Assay for human Octamer-Binding Transcription Factor (Oct) (AID 2282993); details: HepG2 Attagene cis-factorial Oct reporter, mRNA; actives raise or lower the signal
In short: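 HepG2 cells transiently transfected with cis-promoter-driven multiplexed reporter transcription units, dosed for 24 h. Reporter mRNA quantified by RT-PCR, fluorescent labelling, HpaI digestion and capillary electrophoresis; bidirectional fits versus DMSO baseline.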

[6] = target: human Peroxisome Proliferator-activated Receptor alpha (PPARa), PPARA (gene 5465) (UniProt Q07869); experiment: ATG_PPARa_TRANS: Attagene TRANS-FACTORIAL HepG2 Assay for human Peroxisome Proliferator-activated Receptor alpha (PPARa) (AID 2283001; active means hit-call score of the fitted dose curve at least 0.9, where 1 is the maximum)
In short: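 Exposure: 24 h, transiently transfected HepG2 cells. Endpoint: GAL4-UAS reporter mRNA, RT-PCR with capillary electrophoresis fluorescence. Baseline: DMSO; increases fitted.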

[7] = target: human Retinoic Acid Receptor beta (RARb), RARB (gene 5915) (UniProt P10826); experiment: ATG_RARb_TRANS: Attagene TRANS-FACTORIAL HepG2 Assay for human Retinoic Acid Receptor beta (AID 2283004; active means hit-call score of the fitted dose curve at least 0.9, where 1 is the maximum)
In short: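 Induction of reporter mRNA from a chimeric RARb-Gal4 construct was measured by RT-PCR, FAM labelling, HpaI digestion and capillary electrophoresis. Measurements followed 24 h compound treatment of transiently transfected human HepG2 liver cells, with DMSO as baseline.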

[8] = target: Peroxisome proliferator-activated receptor gamma (Homo sapiens) (UniProt P37231); experiment: ATG_PPARg_TRANS: Attagene TRANS-FACTORIAL HepG2 Assay for human Peroxisome Proliferator-activated Receptor-gamma (PPARg) (AID 2283007; active means hit-call score of the fitted dose curve at least 0.9, where 1 is the maximum)
In short: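 Liver-derived HepG2 cells expressing an exogenous NR-Gal4 chimera alongside GAL4-UAS reporter genes; 24 h exposure. Fluorescence of reporter RT-PCR products, separated by capillary electrophoresis, gives mRNA induction relative to DMSO.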

[9] = target: Nuclear receptor subfamily 1 group I member 2 (Homo sapiens) (UniProt O75469); experiment: ATG_PXR_TRANS: Attagene TRANS-FACTORIAL HepG2 Assay for human Pregnane X Receptor (PXR) (AID 2283008; active means hit-call score of the fitted dose curve at least 0.9, where 1 is the maximum)
In short: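 Transactivation by exogenous PXR–GAL4 fusion measured as reporter transcript induction after 24 h compound treatment of transfected human HepG2 cells. Read-out via RT-PCR and capillary electrophoresis of labelled fragments, fitted upward relative to DMSO.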

[10] = target: Retinoic acid receptor alpha (Homo sapiens) (UniProt P10276); experiment: ATG_RARa_TRANS: Attagene TRANS-FACTORIAL HepG2 Assay for human Retinoic Acid Receptor alpha (RARa) (AID 2283005; active means hit-call score of the fitted dose curve at least 0.9, where 1 is the maximum)
In short: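 HepG2 cells transiently transfected with multiple reporter units expressing chimeric RARα-GAL4 fusion, with GAL4-UAS-driven reporters. After 24 h compound exposure, reporter mRNA induction quantified by RT-PCR and capillary electrophoresis with fluorescent labeling; gain-of-signal fitted relative to DMSO control.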

[11] = target: human Retinoic Acid Receptor gamma (RARg), RARG (gene 5916) (UniProt P13631); experiment: ATG_RARg_TRANS: Attagene TRANS-FACTORIAL HepG2 Assay for human Retinoic Acid Receptor gamma (RARg) (AID 2283009; active means hit-call score of the fitted dose curve at least 0.9, where 1 is the maximum)
In short: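 Gain-of-signal relative to DMSO is reported from fluorescent capillary electrophoresis of RT-PCR reporter products. These came from HepG2 cells expressing transfected RARg-GAL4 chimeras with UAS reporters, harvested 24 h after dosing.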

[12] = target: Cellular tumor antigen p53 (Homo sapiens) (UniProt P04637); experiment: ATG_p53_CIS: Attagene CIS-FACTORIAL HepG2 Assay for human p53 Transcription Factor (AID 2282994); details: HepG2 p53 cis-element reporter, Attagene mRNA; actives raise or lower the signal
In short: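 Endogenous p53 activity read in transiently transfected HepG2 from a cis-element-driven reporter transcript after 24 h exposure. RNA reverse-transcribed, PCR-amplified, fluorescently labelled and sized by capillary electrophoresis; gain or loss fitted against DMSO baseline.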

[13] = BSK_3C_TissueFactor: BioMAP Diversity Plus: 3C Assay for Tissue Factor Biomarker Activity (AID 2282997); details: BioMAP 3C HUVEC, tissue factor biomarker readout; actives raise or lower the signal
In short: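 Tissue factor on primary human umbilical vein endothelium was read by ELISA 24 h after dosing, gain or loss relative to DMSO. Cytotoxicity ran alongside via SRB (0.1%, TCA-fixed, 560 nm).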

[14] = BSK_3C_uPAR: BioMAP Diversity Plus: 3C Assay for Urokinase-type plasminogen activator receptor (uPAR) Biomarker Activity (AID 2282998); details: BioMAP 3C HUVEC, uPAR biomarker ELISA; actives raise or lower the signal
In short: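 Human umbilical vein endothelial primary cells were exposed to test chemical for 24 h. Cell-surface uPAR was then quantified by ELISA, and responses were fitted bidirectionally against DMSO as negative control and baseline.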

[15] = BSK_3C_VCAM1: BioMAP Diversity Plus: 3C Assay for Vascular cell adhesion molecule 1 (VCAM1) Biomarker Activity (AID 2282999); details: BioMAP 3C HUVEC, VCAM1 ELISA, cytokine-stimulated; actives raise or lower the signal
In short: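 Vascular primary endothelium (human umbilical vein) was exposed to chemicals and assayed 24 h later. VCAM-1 levels came from ELISA, with DMSO serving as baseline for bidirectional fitting.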

[16] = BSK_4H_Eotaxin3: BioMAP Diversity Plus: 4H Assay for Eotaxin 3 Biomarker Activity (AID 2283000); details: primary human endothelial cells (HUVEC); actives raise or lower the signal;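 further: CCL26 protein level quantified by ELISA in parallel with SRB cytotoxicity check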
In short: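 Human umbilical vein endothelial cells (BSK_4H system) dosed with test chemical; Eotaxin-3 (CCL26) measured by ELISA 24 h after dosing. Bidirectional curve fitting relative to DMSO negative control as baseline.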

[17] = target: human Peroxisome Proliferator-activated Receptor delta (PPARd), PPARD (gene 5467) (UniProt Q03181); experiment: ATG_PPARd_TRANS: Attagene TRANS-FACTORIAL HepG2 Assay for human Peroxisome Proliferator-activated Receptor delta (PPARd) (AID 2283002; active means hit-call score of the fitted dose curve at least 0.9, where 1 is the maximum)
In short: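 Multiplexed trans-activation format: HepG2 liver cells expressing exogenous NR-Gal4 chimeras and GAL4-UAS reporters were exposed for 24 h. Reporter mRNA was detected by RT-PCR with capillary electrophoresis fluorescence; activity fitted as gain of signal relative to DMSO.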

[18] = read-out: Intercellular Adhesion Molecule 1 (ICAM1), ICAM1 (gene 3383); experiment: BSK_3C_ICAM1: BioMAP Diversity Plus: 3C Assay for Intercellular Adhesion Molecule 1 (ICAM1) Biomarker Activity (AID 2283003); details: primary human endothelial cells (HUVEC); actives raise or lower the signal
In short: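 Using DMSO as baseline, bidirectional curve fitting was applied to ICAM-1 ELISA signals from HUVEC in the 3C system, measured 24 h after compound addition.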

Measured: AC50

human Peroxisome Proliferator-activated Receptor alpha (PPARa), PPARA (gene 5465), sequence (Q07869 whole entry, looked up, the tested form may be a part): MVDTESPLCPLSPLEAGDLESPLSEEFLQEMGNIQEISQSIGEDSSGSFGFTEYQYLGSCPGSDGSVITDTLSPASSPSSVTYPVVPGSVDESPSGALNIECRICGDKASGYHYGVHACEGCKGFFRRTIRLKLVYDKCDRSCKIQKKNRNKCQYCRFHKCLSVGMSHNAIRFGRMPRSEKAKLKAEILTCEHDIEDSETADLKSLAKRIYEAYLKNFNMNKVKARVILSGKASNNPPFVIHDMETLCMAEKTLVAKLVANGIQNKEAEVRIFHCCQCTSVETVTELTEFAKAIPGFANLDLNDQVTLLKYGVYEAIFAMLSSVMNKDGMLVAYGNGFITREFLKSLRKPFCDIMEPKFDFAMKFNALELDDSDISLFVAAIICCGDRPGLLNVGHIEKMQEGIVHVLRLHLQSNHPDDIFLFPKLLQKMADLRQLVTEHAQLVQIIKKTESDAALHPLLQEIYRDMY
human Retinoic Acid Receptor gamma (RARg), RARG (gene 5916), sequence (P13631 whole entry, looked up, the tested form may be a part): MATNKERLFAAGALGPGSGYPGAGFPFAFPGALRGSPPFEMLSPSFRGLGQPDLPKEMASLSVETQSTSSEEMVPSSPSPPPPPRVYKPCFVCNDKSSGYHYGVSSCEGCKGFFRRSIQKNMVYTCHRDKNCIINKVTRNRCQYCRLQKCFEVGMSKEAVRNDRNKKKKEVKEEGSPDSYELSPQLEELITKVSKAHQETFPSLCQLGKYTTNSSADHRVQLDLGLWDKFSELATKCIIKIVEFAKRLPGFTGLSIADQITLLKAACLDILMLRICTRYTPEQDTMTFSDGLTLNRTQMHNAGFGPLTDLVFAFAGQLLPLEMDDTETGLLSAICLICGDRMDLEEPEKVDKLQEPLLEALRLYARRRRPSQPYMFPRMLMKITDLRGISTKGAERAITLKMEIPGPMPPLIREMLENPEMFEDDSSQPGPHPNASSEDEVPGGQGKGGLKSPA
Cellular tumor antigen p53 (Homo sapiens), sequence (P04637 whole entry, looked up): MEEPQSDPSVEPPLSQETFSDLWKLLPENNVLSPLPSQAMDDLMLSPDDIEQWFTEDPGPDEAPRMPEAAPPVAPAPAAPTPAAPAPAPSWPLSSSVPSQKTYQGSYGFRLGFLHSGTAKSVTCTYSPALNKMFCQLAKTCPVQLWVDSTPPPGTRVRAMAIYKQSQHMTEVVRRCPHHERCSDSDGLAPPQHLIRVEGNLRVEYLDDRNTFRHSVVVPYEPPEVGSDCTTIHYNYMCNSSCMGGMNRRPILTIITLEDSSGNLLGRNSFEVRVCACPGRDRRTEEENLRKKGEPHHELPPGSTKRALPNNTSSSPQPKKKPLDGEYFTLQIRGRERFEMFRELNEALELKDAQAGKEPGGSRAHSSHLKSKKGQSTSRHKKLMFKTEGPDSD
Peroxisome proliferator-activated receptor gamma (Homo sapiens), sequence (P37231 whole entry, looked up, the tested form may be a part): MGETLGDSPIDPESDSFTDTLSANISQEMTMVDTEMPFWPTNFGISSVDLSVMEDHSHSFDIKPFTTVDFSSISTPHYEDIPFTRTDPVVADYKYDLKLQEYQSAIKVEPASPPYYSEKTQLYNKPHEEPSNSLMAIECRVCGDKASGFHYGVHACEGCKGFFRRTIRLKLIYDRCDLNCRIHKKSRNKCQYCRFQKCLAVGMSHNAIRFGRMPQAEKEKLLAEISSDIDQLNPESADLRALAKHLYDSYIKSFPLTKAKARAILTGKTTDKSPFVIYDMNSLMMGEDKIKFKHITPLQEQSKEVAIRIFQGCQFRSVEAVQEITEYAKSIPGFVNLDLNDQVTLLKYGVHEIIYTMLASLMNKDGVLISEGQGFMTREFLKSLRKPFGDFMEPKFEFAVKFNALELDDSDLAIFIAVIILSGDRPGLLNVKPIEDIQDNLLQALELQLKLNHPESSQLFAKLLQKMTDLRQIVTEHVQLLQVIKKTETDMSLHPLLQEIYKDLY
Myc proto-oncogene protein (Homo sapiens), sequence (P01106 whole entry, looked up): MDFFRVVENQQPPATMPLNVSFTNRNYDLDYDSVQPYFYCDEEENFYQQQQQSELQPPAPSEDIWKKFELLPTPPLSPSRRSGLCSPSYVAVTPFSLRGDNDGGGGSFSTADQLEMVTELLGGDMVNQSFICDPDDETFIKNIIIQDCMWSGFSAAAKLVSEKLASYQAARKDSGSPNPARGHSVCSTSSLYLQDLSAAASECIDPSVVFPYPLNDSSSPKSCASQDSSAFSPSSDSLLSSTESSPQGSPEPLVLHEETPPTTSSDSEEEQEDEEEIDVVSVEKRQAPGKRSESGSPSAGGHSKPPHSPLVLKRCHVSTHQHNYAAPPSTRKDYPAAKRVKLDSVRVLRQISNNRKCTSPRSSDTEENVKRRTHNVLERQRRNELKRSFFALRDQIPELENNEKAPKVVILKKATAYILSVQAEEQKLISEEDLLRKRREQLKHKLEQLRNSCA
Nuclear receptor subfamily 1 group I member 2 (Homo sapiens), sequence (O75469 whole entry, looked up, the tested form may be a part): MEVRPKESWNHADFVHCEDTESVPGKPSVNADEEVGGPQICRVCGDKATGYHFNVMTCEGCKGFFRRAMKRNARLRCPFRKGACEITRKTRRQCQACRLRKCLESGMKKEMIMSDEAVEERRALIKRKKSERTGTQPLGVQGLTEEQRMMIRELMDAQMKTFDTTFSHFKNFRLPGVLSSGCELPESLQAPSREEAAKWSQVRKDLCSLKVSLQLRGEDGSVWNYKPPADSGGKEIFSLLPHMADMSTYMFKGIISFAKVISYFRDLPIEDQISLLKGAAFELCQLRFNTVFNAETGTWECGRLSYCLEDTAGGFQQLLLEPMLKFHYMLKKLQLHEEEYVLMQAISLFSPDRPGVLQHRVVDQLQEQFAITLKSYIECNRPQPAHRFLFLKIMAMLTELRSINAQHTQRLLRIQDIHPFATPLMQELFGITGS
human Peroxisome Proliferator-activated Receptor delta (PPARd), PPARD (gene 5467), sequence (Q03181 whole entry, looked up, the tested form may be a part): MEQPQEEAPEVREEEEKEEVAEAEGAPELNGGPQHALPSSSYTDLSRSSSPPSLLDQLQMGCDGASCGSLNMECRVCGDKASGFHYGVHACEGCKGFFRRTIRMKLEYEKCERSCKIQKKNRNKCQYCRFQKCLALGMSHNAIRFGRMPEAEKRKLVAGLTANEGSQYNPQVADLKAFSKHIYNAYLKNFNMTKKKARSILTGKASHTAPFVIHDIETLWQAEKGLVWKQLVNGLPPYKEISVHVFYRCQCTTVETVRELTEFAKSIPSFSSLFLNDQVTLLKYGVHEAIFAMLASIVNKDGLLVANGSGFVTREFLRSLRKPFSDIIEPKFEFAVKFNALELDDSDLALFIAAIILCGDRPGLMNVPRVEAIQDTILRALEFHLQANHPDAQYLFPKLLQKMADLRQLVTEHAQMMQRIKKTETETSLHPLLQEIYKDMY
human Retinoic Acid Receptor beta (RARb), RARB (gene 5915), sequence (P10826 whole entry, looked up, the tested form may be a part): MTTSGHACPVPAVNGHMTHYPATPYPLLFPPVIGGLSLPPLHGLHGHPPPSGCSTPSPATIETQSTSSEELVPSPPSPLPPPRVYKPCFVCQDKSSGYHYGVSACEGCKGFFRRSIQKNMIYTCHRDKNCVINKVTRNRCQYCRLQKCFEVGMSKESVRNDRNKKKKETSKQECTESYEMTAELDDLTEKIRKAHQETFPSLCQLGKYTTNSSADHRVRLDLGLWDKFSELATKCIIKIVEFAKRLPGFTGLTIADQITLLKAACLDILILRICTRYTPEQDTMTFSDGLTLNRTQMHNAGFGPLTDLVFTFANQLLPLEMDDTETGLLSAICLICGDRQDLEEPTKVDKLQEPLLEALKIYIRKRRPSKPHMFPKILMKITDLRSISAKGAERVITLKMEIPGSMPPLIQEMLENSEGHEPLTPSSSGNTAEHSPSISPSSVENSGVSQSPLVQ
Retinoic acid receptor alpha (Homo sapiens), sequence (P10276 whole entry, looked up, the tested form may be a part): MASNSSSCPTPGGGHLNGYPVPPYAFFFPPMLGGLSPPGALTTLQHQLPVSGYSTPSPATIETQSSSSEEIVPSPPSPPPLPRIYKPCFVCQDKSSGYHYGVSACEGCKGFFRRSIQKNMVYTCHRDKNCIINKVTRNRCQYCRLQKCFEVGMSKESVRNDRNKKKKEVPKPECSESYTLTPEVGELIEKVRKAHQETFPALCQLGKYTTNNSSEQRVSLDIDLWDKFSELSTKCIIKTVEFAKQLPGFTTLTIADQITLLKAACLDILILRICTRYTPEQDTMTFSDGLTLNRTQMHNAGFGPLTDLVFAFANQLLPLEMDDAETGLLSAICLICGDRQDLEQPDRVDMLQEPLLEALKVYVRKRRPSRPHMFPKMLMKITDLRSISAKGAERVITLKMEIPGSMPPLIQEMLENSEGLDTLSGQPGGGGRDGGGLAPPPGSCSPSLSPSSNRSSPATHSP

C=CC(=C)CCCC(C)(C)OC(C)=O
inactive: [1] | [2] | [3] | [4] | [5] | [6] | [7] | [8] | [9]

CCCCCCC(C)(C)S
inactive: [1] | [2] | [3] | [4] | [5] | [6] | [10] | [8] | [9] | [11]

C=C[Si]1(C)O[Si](C)(C=C)O[Si](C)(C=C)O[Si](C)(C=C)O1 (configuration not stated)
inactive: [1] | [2] | [5] | [12] | [8]
active: [3] 19.8 µM | [4] 12 µM | [9] 4.48 µM

CC(C)(N=C=O)c1cccc(C(C)(C)N=C=O)c1
active: [4] 13 µM | [9] 11.3 µM
not listed: [6] | [7] | [8] | [10] | [11] | [12]
inactive: all other assays above

O=[N+]([O-])c1cccc(Cl)c1
inactive: [1] | [2] | [3] | [4] | [5] | [12] | [11]

OCCOCCN1CCN(C2=Nc3ccccc3Sc3ccccc32)CC1
inactive: [1] | [2] | [3] | [5] | [11]
active: [4] 176 µM | [12] 75.8 µM | [9] 5.77 µM

C#CC(C)N(C)C(=O)Nc1ccc(Cl)cc1 (configuration not stated)
active: [4] 48.4 µM
inactive: [1] | [2] | [3] | [5] | [12] | [8] | [9] | [11]

CC1CCC(C(C)C)C(O)C1 (configuration not stated)
not listed: [6] | [12] | [13] | [14] | [15] | [16] | [18]
inactive: all other assays above

CCCCCCCCCC(=O)OC
active: [8] 57.1 µM
inactive: [1] | [2] | [3] | [4] | [5] | [6] | [9]
